Assay results reported in PubChem BioAssay (Tox21).
Results filed as inconclusive are left out. Calls of active or inactive are those of the source. Unless noted, the call rests on the fitted dose curve; in most records, active means well fitted curve in the direction sought with a large enough effect in the repeat runs; inconclusive means weak or mixed curves; inactive means no such curve, though single readings can be large; an effect the other way counts as inactive or inconclusive.

Tests used:
[1] = qHTS assay to identify small molecule antagonists of the estrogen related receptor (ERR) signaling pathway from Tox21 library - cell viability counter screen (AID 1224834); further: nearly all actives have a fitted effect of over 30% in size; further: potency means the concentration at half of the fitted maximal effect
Procedure, shortened: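 ERR reporter cells were plated 6 h before compound addition, then exposed to test compounds in DMSO for 17.5 h at 37 C. Viability was read as CellTiter-Fluor fluorescence after a 30-minute incubation at 37 C.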

[2] = target: Luciferin 4-monooxygenase (Photinus pyralis) (UniProt P08659); test: qHTS assay to identify small molecule inhibitors of firefly luciferase (AID 1224835); further: nearly all actives have a fitted effect of over 25% in size; further: potency means the concentration at half of the fitted maximal effect
Procedure, shortened: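 Quantitative HTS format; KM concentrations of both substrates. Purified P. pyralis FLuc activity quantified from luminescence images.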

[3] = qHTS assay to identify small molecule agonists of the constitutive androstane receptor (CAR) signaling pathway - cell viability counter screen (AID 1224836); further: nearly all actives have a fitted effect of over 45% in size; further: potency means the concentration at half of the fitted maximal effect
Procedure, shortened: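 Cells were seeded and incubated 4 hrs. Compounds were added across 15 concentrations together with PK11195 at 0.75 uM final. Plates were incubated 23 hrs at 37 C. CellTiter-Fluor was added and fluorescence measured.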

[4] = qHTS assay to identify small molecule antagonists of the constitutive androstane receptor (CAR) signaling pathway - cell viability counter screen (AID 1224837); further: nearly all actives have a fitted effect of over 45% in size; further: potency means the concentration at half of the fitted maximal effect
Procedure, shortened: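 HepG2 cells stably expressing hCAR and a CYP2B6-2.2kb reporter were plated and pre-incubated 4 hr at 37 C/5% CO2, then given compounds at 15 concentrations plus 50 nM CITCO (final). After 23 hr, viability was read by CellTiter-Fluor fluorescence.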

[5] = target: Nuclear receptor subfamily 1 group I member 3 (Homo sapiens) (UniProt Q14994); test: qHTS assay to identify small molecule antagonists of the constitutive androstane receptor (CAR) signaling pathway (AID 1224838); further: nearly all actives have a fitted effect of over 40% in size; further: potency means the concentration at half of the fitted maximal effect
Procedure, shortened: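 HepG2 cells stably co-transfected with hCAR and a CYP2B6-2.2kb luciferase reporter were seeded 4 h before compound addition at 15 concentrations. Cells were stimulated with 50 nM CITCO (final) for 24 h at 37 C; luciferase luminescence was then read.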

[6] = target: Nuclear receptor subfamily 1 group I member 3 (Homo sapiens) (UniProt Q14994); test: qHTS assay to identify small molecule agonists of the constitutive androstane receptor (CAR) signaling pathway (AID 1224839); further: nearly all actives have a fitted effect of over 15% in size; further: potency means the concentration at half of the fitted maximal effect;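 on activation: HepG2 cells stably carrying human CAR and a CYP2B6 luciferase reporter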
Procedure, shortened: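 Cells were plated and incubated 4 hrs, then dosed with compounds at 15 concentrations. PK11195 was added to 0.75 uM final. After 24 hrs at 37 C, luciferase luminescence was measured.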

[7] = qHTS assay to identify small molecule antagonists of the estrogen related receptor signaling pathway with the pleiotropic PPARgamma coactivator (PGC) from Tox21 10K library - cell viability counter screen (AID 1224840; active means well fitted cell-killing curve with a large enough effect in the repeat runs, not every such curve was filed as active; further: nearly all actives have a fitted effect of over 40% in size; further: potency means the concentration at half of the fitted maximal effect)
Procedure, shortened: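 PGC/ERR cells were seeded at 2,000 cells/well and left 6 hours at 37 C/5% CO2 before pin-tool addition of compounds in DMSO. After 17.5 hours at 37 C, CellTiter-Fluor was added and fluorescence read 30 minutes later.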

[8] = qHTS assay to identify small molecule antagonists of the estrogen related receptor signaling pathway with the pleiotropic PPARgamma coactivator (PGC) from Tox21 10K library (AID 1224841; call rule not given here; further: actives are mostly falling curves and most rising ones were filed inactive; nearly all actives have a fitted effect of over 50% in size; further: potency means the concentration at half of the fitted maximal effect)
Procedure, shortened: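 PGC/ERR reporter cells were seeded at 2,000 cells/well and held 6 hours at 37 C/5% CO2 before pin-tool addition of compounds in DMSO. After 18 hours at 37 C, One-Glo was added and luminescence read after 30 minutes at room temperature.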

[9] = qHTS assay to identify small molecule agonists of the estrogen related receptor signaling pathway with the pleiotropic PPARgamma coactivator (PGC) from Tox21 10K library (AID 1224842); further: nearly all actives have a fitted effect of over 15% in size
Procedure, shortened: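 PGC/ERR reporter cells (NTP line) were seeded 2,000 per well, rested 6 h at 37 C/5% CO2, then pin-dosed with compounds in DMSO for 18 h at 37 C; luciferase read by One-Glo luminescence after 30 min at room temperature.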

[10] = qHTS assay to identify small molecule agonists of the hypoxia (HIF-1) signaling pathway (AID 1224846; active means well fitted activation curve with a large enough effect in the signal ratio in the repeat runs, not every such curve was filed as active; the % refers to the signal ratio)
Procedure, shortened: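 HRE-bla ME-180 cells (beta-lactamase reporter under hypoxia response element) were plated at 2,000 cells/well in medium with 0.5% dialyzed FBS, rested 5 hrs, then given compounds in DMSO for 17 hrs at 37C, 5% CO2. Reporter induction was read with CCF4-AM FRET substrate.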

[11] = qHTS assay to identify small molecule agonists of H2AX - cell viability counter screen (AID 1224847; calls by dose curve; further: nearly all actives have a fitted effect of over 30% in size; further: potency means the concentration at half of the fitted maximal effect)
Procedure, shortened: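 Cytotoxicity counter screen in wild-type CHO-K1 cells: a 3 hr compound treatment at 37C across 15 concentrations, followed by CellTiter-Glo luminescence to gauge viable cells.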

[12] = qHTS assay to identify small molecule antagonists of the estrogen related receptor (ERR) signaling pathway from Tox21 library (AID 1224848); further: nearly all actives have a fitted effect of over 50% in size; further: potency means the concentration at half of the fitted maximal effect
Procedure, shortened: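 Screening used an ERR reporter line supplied by NTP, exposed for 18 h at 37 C to library compounds delivered in DMSO. Signal was luciferase luminescence developed with ONE-Glo at room temperature for 30 min.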

[13] = qHTS assay to identify small molecule agonists of the estrogen related receptor (ERR) signaling pathway from Tox21 library (AID 1224849; calls by dose curve; further: nearly all actives have a fitted effect of over 15% in size); conditions: ERR reporter cell line, ONE-Glo luciferase, 18 h; at 92.4 µM (top of the series) unless noted
Procedure, shortened: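 ERR reporter cell line (NTP) seeded, rested 6 h at 37 C/5% CO2, then pinned with Tox21 compounds in DMSO. After 18 h at 37 C, ONE-Glo luciferase luminescence was read following 30 min at room temperature.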

[14] = qHTS RealTime-Glo MT Cell Viability Assay in HepG2 cells - 24 hour (AID 1224867); further: nearly all actives have a fitted effect of over 50% in size
Procedure, shortened: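 Tox21 10K library screened in qHTS format on HepG2 cells carrying RealTime-Glo reagents. Compounds were added after a 5 h preincubation, and the luminescent signal from continuous culture was measured repeatedly during 40 h treatment.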

[15] = qHTS RealTime-Glo MT Cell Viability Assay in HEK293 cells - 32 hour (AID 1224868); further: top concentration of the series differs between compounds; nearly all actives have a fitted effect of over 50% in size
Procedure, shortened: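 Luminescence generated by NanoLuc from substrate produced by living HEK293 cells served as the viability signal. Each value reflects the reading at its stated time point during continuous 40 h compound exposure at 37 C.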

[16] = A CellTox Green Cytotoxicity Assay to monitor cytotoxicity in HEK293 cells - 0 hour (AID 1224869); further: nearly all actives have a fitted effect of over 50% in size
Procedure, shortened: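 HEK293 cells premixed with CellTox Green dye were seeded at 600 cells/well and left 5 h at 37 C/5% CO2 before pin transfer of 23 nL compound in DMSO. Fluorescence from dye bound to dead-cell DNA was read during 40 h treatment.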

[17] = qHTS RealTime-Glo MT Cell Viability Assay in HepG2 cells - 40 hour (AID 1224870); further: nearly all actives have a fitted effect of over 50% in size
Procedure, shortened: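 HepG2 cells mixed with RealTime-Glo MT reagents (NanoLuc plus cell-permeant prosubstrate) were seeded at 600 cells/well, incubated 5 h at 37 C/5% CO2, then pinned with compounds in DMSO; nonlytic luminescence tracked viability during 40 h treatment.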

[18] = target: Thyrotropin receptor (Homo sapiens) (UniProt P16473); test: qHTS assay to identify small molecule agonists of the thyroid stimulating hormone receptor (TSHR) signaling pathway (AID 1224843; calls by dose curve; further: nearly all actives have a fitted effect of over 45% in size)
Procedure, shortened: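 Cell line HEK293 with TSHR; density 800/well. Exposure 30 min RT. Readout HTRF cAMP (cAMP-d2/anti-cAMP-cryptate), 1 h RT before reading.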

[19] = qHTS assay to identify small molecule agonists of the hypoxia (HIF-1) signaling pathway - cell viability counter screen (AID 1224844; calls by dose curve; further: nearly all actives have a fitted effect of over 50% in size)
Procedure, shortened: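 HRE-bla ME-180 cells in medium with 0.5% dialyzed FBS were preincubated 5 hrs at 37C, exposed to compounds for 17 hrs, then viability was read as CellTiter-Glo luminescence after 30 min at room temperature, in the reporter wells.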

[20] = qHTS assay to identify small molecule agonists of H2AX (AID 1224845; active means well fitted activation curve with a large enough effect in the signal ratio in the repeat runs, not every such curve was filed as active; the % refers to the signal ratio)
Procedure, shortened: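 Wild-type CHO-K1 cells plated overnight, then exposed 3 hr at 37C to compounds at 15 concentrations (0.76% DMSO). Lysed, then HTRF anti-pH2AX(S139)-cryptate/anti-H2AX-d2 detection after 24 hr at room temperature; emissions 665 and 620 nm.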
On the % scale 0 is the no-effect control and ±100 the full control effect.

Sequence of Nuclear receptor subfamily 1 group I member 3 (Homo sapiens) (Q14994 whole entry, looked up): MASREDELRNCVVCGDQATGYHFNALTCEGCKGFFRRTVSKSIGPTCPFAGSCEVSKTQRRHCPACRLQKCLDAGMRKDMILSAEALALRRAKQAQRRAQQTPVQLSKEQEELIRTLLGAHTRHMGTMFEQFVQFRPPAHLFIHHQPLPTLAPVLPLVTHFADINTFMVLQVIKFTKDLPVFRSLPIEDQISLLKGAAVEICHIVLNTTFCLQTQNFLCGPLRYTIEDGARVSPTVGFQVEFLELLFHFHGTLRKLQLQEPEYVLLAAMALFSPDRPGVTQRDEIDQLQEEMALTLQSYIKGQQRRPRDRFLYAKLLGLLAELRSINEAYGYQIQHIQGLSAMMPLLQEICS
Sequence of Luciferin 4-monooxygenase (Photinus pyralis) (P08659 whole entry, looked up): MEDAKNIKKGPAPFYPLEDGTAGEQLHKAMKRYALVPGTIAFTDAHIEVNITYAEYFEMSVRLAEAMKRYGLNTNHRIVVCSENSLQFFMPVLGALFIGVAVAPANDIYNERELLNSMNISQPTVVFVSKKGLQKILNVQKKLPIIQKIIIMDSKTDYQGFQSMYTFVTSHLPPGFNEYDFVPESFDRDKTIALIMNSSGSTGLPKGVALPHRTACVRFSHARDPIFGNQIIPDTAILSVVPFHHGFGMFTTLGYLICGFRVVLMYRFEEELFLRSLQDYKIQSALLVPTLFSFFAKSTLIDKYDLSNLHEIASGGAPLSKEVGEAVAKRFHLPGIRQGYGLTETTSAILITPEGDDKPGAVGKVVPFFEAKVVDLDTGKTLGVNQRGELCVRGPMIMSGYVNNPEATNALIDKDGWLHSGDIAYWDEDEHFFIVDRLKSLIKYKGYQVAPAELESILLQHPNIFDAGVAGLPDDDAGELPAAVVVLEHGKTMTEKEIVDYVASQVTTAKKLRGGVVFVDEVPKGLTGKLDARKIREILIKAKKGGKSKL
Sequence of Thyrotropin receptor (Homo sapiens) (P16473 whole entry, looked up): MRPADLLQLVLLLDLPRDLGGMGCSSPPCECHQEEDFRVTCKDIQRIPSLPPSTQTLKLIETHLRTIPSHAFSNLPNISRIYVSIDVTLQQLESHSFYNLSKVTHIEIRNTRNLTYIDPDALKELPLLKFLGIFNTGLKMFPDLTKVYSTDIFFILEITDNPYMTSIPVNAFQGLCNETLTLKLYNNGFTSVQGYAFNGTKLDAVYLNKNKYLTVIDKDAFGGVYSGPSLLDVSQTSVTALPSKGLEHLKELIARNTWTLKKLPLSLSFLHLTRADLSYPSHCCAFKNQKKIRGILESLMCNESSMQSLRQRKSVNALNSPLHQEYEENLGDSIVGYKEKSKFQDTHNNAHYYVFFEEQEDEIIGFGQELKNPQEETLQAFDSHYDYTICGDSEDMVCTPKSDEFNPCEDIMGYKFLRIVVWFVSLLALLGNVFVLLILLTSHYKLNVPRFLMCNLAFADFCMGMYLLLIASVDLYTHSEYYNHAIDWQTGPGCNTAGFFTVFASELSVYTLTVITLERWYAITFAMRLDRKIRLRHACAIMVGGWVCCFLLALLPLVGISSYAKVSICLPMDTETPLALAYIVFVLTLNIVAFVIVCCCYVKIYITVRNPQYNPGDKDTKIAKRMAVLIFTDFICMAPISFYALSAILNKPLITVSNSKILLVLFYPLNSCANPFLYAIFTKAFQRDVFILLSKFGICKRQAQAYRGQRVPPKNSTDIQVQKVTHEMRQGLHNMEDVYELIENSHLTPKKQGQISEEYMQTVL

CCN(Cc1cccc(S(=O)(=O)O)c1)c1ccc(C(=C2C=CC(=[N+](CC)Cc3cccc(S(=O)(=O)O)c3)C=C2)c2ccccc2S(=O)(=O)[O-])cc1
inactive: Potency [6] | Potency [9] | outcome [10] | activity change, positive = activation [13] -48.9% [at 42.5 µM] | Potency [14] | Potency [15] | Potency [16] | Potency [17]
active: Potency [1] 30.7 µM | Potency [2] 20.1 µM | Potency [3] 34.5 µM | Potency [4] 34.5 µM | Potency [5] 15.4 µM | Potency [7] 27.4 µM | Potency [8] 8.67 µM | Potency [11] 25.4 µM | Potency [12] 15.4 µM

O=C1OC[C@H](Cc2cccc(O)c2)[C@H]1Cc1cccc(O)c1
inactive: Potency [1] | Potency [2] | Potency [3] | Potency [4] | Potency [5] | Potency [6] | Potency [7] | Potency [18] | Potency [19] | Potency [20] | outcome [10] | Potency [11] | Potency [14] | Potency [15] | Potency [16] | Potency [17]

CC(=O)N[C@@H](Cc1ccc(O)cc1)C(=O)O
inactive: Potency [1] | Potency [2] | Potency [3] | Potency [4] | Potency [5] | Potency [6] | Potency [7] | Potency [8] | Potency [9] | Potency [18] | Potency [19] | Potency [20] | Potency [11] | Potency [12] | activity change, positive = activation [13] 1.4% [at 42.5 µM] | Potency [15] | Potency [16] | Potency [17]

CCN(Cc1cccc(S(=O)(=O)O)c1)c1ccc(C(=C2C=CC(=[N+](CC)Cc3cccc(S(=O)(=O)O)c3)C=C2)c2ccc(O)cc2S(=O)(=O)[O-])cc1
active: Potency [1] 16.6 µM | Potency [2] 10.8 µM | Potency [3] 16.6 µM | Potency [4] 29.5 µM | Potency [5] 11.7 µM | Potency [7] 33.1 µM | Potency [8] 16.6 µM | Potency [11] 19.4 µM | Potency [12] 16.6 µM
inactive: Potency [6] | Potency [9] | outcome [10] | activity change, positive = activation [13] -59.2% [at 42.5 µM] | Potency [14] | Potency [15] | Potency [16] | Potency [17]

Nc1ccc(F)cc1
inactive: Potency [1] | Potency [2] | Potency [3] | Potency [4] | Potency [5] | Potency [6] | Potency [7] | Potency [8] | Potency [9] | Potency [19] | Potency [20] | outcome [10] | Potency [11] | Potency [12] | activity change, positive = activation [13] 0.224% | Potency [14] | Potency [15] | Potency [17]

O=C(O)CNC(=O)c1ccccc1I
inactive: Potency [1] | Potency [2] | Potency [3] | Potency [4] | Potency [5] | Potency [6] | Potency [7] | Potency [18] | Potency [19] | Potency [20] | outcome [10] | Potency [11] | Potency [14] | Potency [15] | Potency [16] | Potency [17]

C1CCCCC1
inactive: Potency [1] | Potency [2] | Potency [3] | Potency [4] | Potency [5] | Potency [6] | Potency [7] | Potency [8] | Potency [9] | Potency [19] | Potency [20] | outcome [10] | Potency [11] | Potency [12] | activity change, positive = activation [13] 7.76% | Potency [14] | Potency [15] | Potency [17]

COC1CCC=CO1 (stereo not drawn)
inactive: Potency [1] | Potency [2] | Potency [3] | Potency [4] | Potency [5] | Potency [6] | Potency [7] | Potency [8] | Potency [9] | Potency [18] | Potency [19] | Potency [20] | outcome [10] | Potency [11] | Potency [12] | activity change, positive = activation [13] 5.99% | Potency [15] | Potency [16] | Potency [17]

OCC(CO)n1cnc(-c2ccc(F)cc2)c1-c1ccnc(Oc2ccccc2)n1
inactive: Potency [1] | Potency [2] | Potency [3] | Potency [4] | Potency [5] | Potency [6] | Potency [7] | Potency [9] | Potency [18] | Potency [20] | outcome [10] | Potency [11] | activity change, positive = activation [13] -29% | Potency [14] | Potency [15] | Potency [16] | Potency [17]
active: Potency [12] 27.3 µM

O=C1c2ccccc2C(=O)c2c(O)ccc(O)c21
active: Potency [6] 48.6 µM | Potency [8] 0.545 µM
inactive: Potency [1] | Potency [2] | Potency [3] | Potency [4] | Potency [5] | Potency [7] | Potency [9] | Potency [19] | Potency [20] | outcome [10] | Potency [11] | Potency [12] | activity change, positive = activation [13] -2.45% | Potency [14] | Potency [15] | Potency [16] | Potency [17]

O=C(O)c1ccc(O)cc1O
inactive: Potency [1] | Potency [2] | Potency [3] | Potency [4] | Potency [5] | Potency [6] | Potency [7] | Potency [8] | Potency [9] | Potency [18] | Potency [19] | Potency [20] | outcome [10] | Potency [11] | Potency [12] | activity change, positive = activation [13] -9.45% | Potency [14] | Potency [16] | Potency [17]

SCCc1cnccn1
inactive: Potency [1] | Potency [2] | Potency [3] | Potency [4] | Potency [5] | Potency [6] | Potency [7] | Potency [8] | Potency [9] | Potency [19] | Potency [20] | outcome [10] | Potency [11] | activity change, positive = activation [13] -18.7% | Potency [14] | Potency [15] | Potency [16]

COc1ccc(-c2cc(C(F)F)nn2-c2ccc(S(N)(=O)=O)cc2)cc1F
inactive: Potency [1] | Potency [2] | Potency [3] | Potency [4] | Potency [5] | Potency [6] | Potency [7] | Potency [8] | Potency [9] | Potency [19] | Potency [20] | outcome [10] | Potency [11] | activity change, positive = activation [13] -17.4% [at 42.5 µM] | Potency [14] | Potency [16] | Potency [17]

CN=C(N)NC(=O)Nc1c(C)cccc1C
inactive: Potency [1] | Potency [2] | Potency [3] | Potency [4] | Potency [5] | Potency [6] | Potency [7] | Potency [8] | Potency [9] | Potency [18] | Potency [20] | outcome [10] | Potency [11] | Potency [12] | activity change, positive = activation [13] -0.434% [at 42.5 µM] | Potency [14] | Potency [15] | Potency [16] | Potency [17]
